# From PubChem BioAssay
# An excerpt weighted towards active compounds, which were near 11% of everything screened.
# Tau fibril ThT: tau fibrillization inhibition (ThT binding) | 270,000 tested, 2.1% active | recombinant tau K18 P301L, heparin-induced fibrillization, ThT fluorescence | P10636 | AID 1460 | Potency, µM (top dose mostly 57.4 µM), without a hit: at the top dose activity, negative = inhibition, usual class: inhibitors; note: potency is the fitted concentration of half-maximal effect; nearly all actives have a fitted effect of over 55% in size
# Target sequence (P10636 561-689 P618L limits assumed): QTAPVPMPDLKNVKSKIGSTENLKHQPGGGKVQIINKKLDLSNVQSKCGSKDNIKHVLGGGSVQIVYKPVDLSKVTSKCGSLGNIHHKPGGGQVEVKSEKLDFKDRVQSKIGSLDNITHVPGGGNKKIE
#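 Heparin-induced (20 uM) aggregation of recombinant human K18 P301L tau, 15 uM unlabeled with 0.24 uM labeled, pH 7 acetate buffer, 6 hr at 37 C with compound. Fibrils quantified by 30 uM ThT fluorescence after 1 hr ambient incubation.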
# Tau fluor cs: counter-screen for tau fibril formation inhibitors | tau K18 P301L (four-repeat tau fragment) Alexa594 fluorescence, heparin fibrillization | Potency, µM (top dose mostly 57.7 µM), for the others: top-dose activity change, negative = decrease | 280,000 tested, 0.93% active | AID 1463; note: potency is the fitted concentration of half-maximal effect; nearly all actives have a fitted effect of over 55% in size
#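 Human K18 P301L tau (15 uM unlabeled plus 0.24 uM Alexa 594-labeled, final) in 100 mM sodium acetate pH 7 was mixed with compound and 20 uM heparin and incubated 6 hr at 37 C.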
# Tau fibril FP: tau fibrillization inhibition (FP). AID 1468. P10636. K18 P301L tau heparin fibrillization, Alexa594 FP, 6 h. Potency, µM (highest dose often 57.7 µM), for inactives: top-dose activity, negative = inhibition, hits mostly inhibitors. 280,000 tested, 0.39% active; note: potency is the fitted concentration of half-maximal effect; nearly all actives have a fitted effect of over 55% in size
#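 K18 P301L tau (15 uM unlabeled/0.24 uM Alexa 594-labeled, final) + compound + heparin 20 uM final; 100 mM NaOAc pH 7; 6 hr 37 C; ThT 30 uM final added, 1 hr RT; FP ex 555/em 632 nm.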
# G9a inh: blocks human histone lysine methyltransferase G9a; Q96KQ7; G9a H3K9 monomethylation, AlphaScreen, 2 h; Potency, µM (top dose mostly 102 µM), for inactives: top-dose activity, negative = inhibition, most hits filed as inhibitors; 350,000 tested, 8.8% active; AID 504332; note: potency is the fitted concentration of half-maximal effect; nearly all actives have a fitted effect of over 75% in size
# Target sequence (Q96KQ7 913-1193 limits assumed): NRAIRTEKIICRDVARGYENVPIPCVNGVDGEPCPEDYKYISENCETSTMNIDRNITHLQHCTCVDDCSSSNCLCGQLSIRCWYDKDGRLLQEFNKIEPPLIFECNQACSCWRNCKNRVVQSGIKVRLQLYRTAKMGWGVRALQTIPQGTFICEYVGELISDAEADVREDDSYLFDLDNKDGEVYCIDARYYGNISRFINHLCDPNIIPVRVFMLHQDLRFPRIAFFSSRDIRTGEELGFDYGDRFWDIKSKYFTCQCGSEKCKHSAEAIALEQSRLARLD
#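 Signal arises when biotinylated H3K9 peptide, once monomethylated, bridges streptavidin donor and antibody-captured acceptor beads. Enzyme at 20 nM was preincubated 15 min with test compounds; peptide 500 nM and SAM 20 uM then reacted for 2 h.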
# Coupling enz: inhibits coupling enzyme system, counter-screen for aldolase hits; coupling enzyme system counterscreen, AmpLite Red fluorescence; activity change, negative = inhibition, % at 58.2 µM, hits read low; 290,000 tested, 0.67% active; AID 2472; in the data active = activity change below about -30%
#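 Compounds tested against the coupling enzymes alone at 57.5 uM final; readout was AmpLite Red fluorescence (525/598 nm) after 20 min at RT.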
# Sfp PPTase inh: Sfp phosphopantetheinyl transferase inhibition; Q9F4F7; Biochemical Sfp PPTase activity, qHTS; Potency, µM, without a hit: largest response in the series, negative = inhibition, usual class: inhibitors; 310,000 tested, 3.5% active;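 note: the enzyme is Sfp with the accession as filed and its product quenches rhodamine fluorescence; potency is the fitted concentration of half-maximal effect; 0% = enzyme reaction without inhibitor and -100% = no enzyme wells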
#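 Fluorescence-quenching assay: 15 nM Sfp-PPTase preincubated 15 min at room temperature with compound, then 5 uM rhodamine-CoA and 12.5 uM BHQ-2-labelled YbbR peptide added. Fluorescence (ex 525/em 598 nm) read at start and after 30 min; difference gives rate.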
# * marks the source's active call; other numbers are inactive results; ? = inconclusive; . = no result given; ! = a repeat was not active; [ ] = remark or other dose. Unless noted, calls come from the whole dose curve; as a rule, active = well fitted curve in the direction sought with a large enough effect; inconclusive = small, poorly fitted or top-dose-only effect, or another doubt; inactive = no such curve, though single readings can be large; an effect the other way counts as inactive or inconclusive. Unless noted, % is set by controls: 0 for no effect and ±100 for the full control effect.
SMILES,Tau fibril ThT,Tau fluor cs,Tau fibril FP,G9a inh,Coupling enz,Sfp PPTase inh
COc1cc(Cc2ccc(N)c(OC)c2)ccc1N,-13.5%,-15.0%,0.1%,70.8µM*,0.2,7.3%
COc1ccc(N2C(=O)/C(=C/c3ccc(C)o3)C(=O)NC2=S)c(OC)c1,.,.,.,12.0%[0.501 µM],1.0,39.8µM*
O=C1NC(=S)N(c2ccccc2F)C(=O)/C1=C\c1cccs1,?,4.9%,10.9%,1.26µM*,0.2,11.2µM*
NCC1OC(O[C@H]2[C@H](O)[C@@H](OC3C(O)C(N)CC(N)C3OC3OC(CO)C(O)C(O)C3N)O[C@@H]2CO)C(N)C(O)C1O (some centres not stated),.,.,.,5.97µM*,.,.
CC1=CC(=O)c2c(O)cccc2C1=O,2.51µM*,2.24µM*[quencher],3.16µM*,-98.3%[2.33 µM],-47.6*,35.5µM*!
O=[N+]([O-])c1ccc(N2CCCCC2)c2ncccc12,15.8µM*,?,-14.8%,?,-17.8,-26.2%
COc1ccc(/C=C/c2nc(-c3ccccc3O)n(-c3ccccc3)n2)cc1OC,-15.2%,?,?,-41.6%[59 µM],.,.
CCOc1ccc(N2C(=O)/C(=C/c3ccco3)C(=O)NC2=S)cc1,.,.,.,16.1%[0.501 µM],7.8,35.5µM*
CCOc1cc(C=C2C(=O)NC(=O)NC2=O)cc([N+](=O)[O-])c1O,?,-3.9%,?,.,-12.0,35.5µM*
C[C@](O)(CS(=O)(=O)c1ccc(F)cc1)C(=O)Nc1ccc(C#N)c(C(F)(F)F)c1,.,.,.,?,.,11.8%
COc1nnc(-c2ccc(N3CCCCC3)c(NC(=O)c3ccccc3)c2)c2ccccc12,?,-18.5%,-9.9%,9.4%[59 µM],.,.
O=c1[nH]c(=O)n(CCC2=CCCCC2)c(O)c1/C=N/Nc1ccccc1,10.9%,7.6%,5.3%,3.55µM*,4.7,2.3%
CN1C(=O)C(=Cc2ccccc2Oc2ccc(Cl)c(F)c2)C(=O)N(C)C1=O,?,-3.7%,0.1%,-20.8%,10.9,56.2µM*
Cc1ccc2c(c1)Cc1c(C(=O)NN3CCCCC3)nn(-c3ccc(Cl)cc3Cl)c1-2,.,.,.,.,-19.0,?
CC(C)(C)OC(=O)C(Br)CCBr (configuration not stated),.,.,.,.,0.1,-9.9%
CN1C[C@H](C(=O)N[C@]2(C)O[C@@]3(O)C4CCCN4C(=O)[C@H](Cc4ccccc4)N3C2=O)C[C@@H]2c3cccc4[nH]cc(c34)C[C@H]21 (some centres not stated),?,12.6µM*[quencher],3.5%,17.1%[12.7 µM],-0.9,-25.4%
CC(C)C[C@H]1C(=O)N2CCCC2[C@]2(O)O[C@](NC(=O)[C@@H]3C=C4c5cccc6[nH]c(Br)c(c56)C[C@H]4N(C)C3)(C(C)C)C(=O)N12 (some centres not stated),?,?,12.1%,22.4µM*,.,44.7µM*
Cc1cc(C)cc(N2C(=O)NC(=O)/C(=C\C=C\c3ccco3)C2=O)c1,12.6µM*,-18.2%,?,11.2µM*,5.2,44.7µM*
CC(=O)O[C@H]1CC[C@H]2[C@@H]3CCC4=CC(=O)CCC4=C3C=C[C@]12C,.,.,.,?,.,-1.9%
O=[N+]([O-])c1ccc(-c2[se]c3ccccc3c2I)cc1,?,-28.1%[81.3 µM],-0.3%[81.3 µM],?,2.5,-21.0%
C[C@H](NC(=O)[C@@H](N)Cc1ccc(O)cc1)C(=O)NCC(=O)N(C)[C@@H](Cc1ccccc1)C(=O)N[C@H](CO)CCS(C)=O (some centres not stated),4.8%,1.6%,-3.9%,20.7%[59 µM],.,-1.7%
O=C(Nc1cccnc1)C1CCN(S(=O)(=O)c2cccs2)CC1,2.7%,4.4%,8.7%,16.5%,-2.0,5.3%
C/C=C/C/C=C/CCC(=O)[C@H]1O[C@H]1C(N)=O,?,-19.0%,?,?,.,6.7%
COc1ccccc1OCC#CCN1CCCC(C)C1 (configuration not stated),17.8%,19.9%,6.5%,.,0.4,-0.3%
Cc1cc(/C=C2\C(=O)NC(=O)N(c3ccc(F)cc3)C2=O)c(C)n1-c1cccc(C(=O)O)c1,?,-20.2%,-13.2%,35.5µM*,2.6,-15.8%
C[C@H](N)C(=O)N[C@@H](C)C(=O)N[C@@H](Cc1ccccc1)C(=O)CCl,?,-27.6%,?,15.8µM*,.,16.9%
O=C(Nc1ccc(OC(F)(F)F)cc1)Oc1ccccc1N1CCCCC1,.,-23.6%,?,.,-1.5,5.6%
Cc1cc(/C=C2\C(=O)NC(=O)N(c3ccc(Cl)cc3)C2=O)c(C)n1C,?,-5.4%,3.1%,.,0.6,-13.3%
